In the supplement of paper PMC11732987, “Enantioselective OTUD7B fragment discovery through chemoproteomics screening and high-throughput optimisation” (Communications Chemistry, 2025):

Columns and labels:
Assay in all cases: log2 ratio of Biotin-Ahx-Ub-VS probe labelling (fragment/DMSO); higher = less target engagement (more negative = stronger competition), active = hit call of the paper (q ≤ 0.05, log2 ratio ≤ -1)
Details in all cases: compound concentration: 200 uM; treatment time: 3 h
[1] = target: USP34 (UniProt Q70CQ2)
Chain of USP34 (Q70CQ2 whole entry, the tested form may be a part): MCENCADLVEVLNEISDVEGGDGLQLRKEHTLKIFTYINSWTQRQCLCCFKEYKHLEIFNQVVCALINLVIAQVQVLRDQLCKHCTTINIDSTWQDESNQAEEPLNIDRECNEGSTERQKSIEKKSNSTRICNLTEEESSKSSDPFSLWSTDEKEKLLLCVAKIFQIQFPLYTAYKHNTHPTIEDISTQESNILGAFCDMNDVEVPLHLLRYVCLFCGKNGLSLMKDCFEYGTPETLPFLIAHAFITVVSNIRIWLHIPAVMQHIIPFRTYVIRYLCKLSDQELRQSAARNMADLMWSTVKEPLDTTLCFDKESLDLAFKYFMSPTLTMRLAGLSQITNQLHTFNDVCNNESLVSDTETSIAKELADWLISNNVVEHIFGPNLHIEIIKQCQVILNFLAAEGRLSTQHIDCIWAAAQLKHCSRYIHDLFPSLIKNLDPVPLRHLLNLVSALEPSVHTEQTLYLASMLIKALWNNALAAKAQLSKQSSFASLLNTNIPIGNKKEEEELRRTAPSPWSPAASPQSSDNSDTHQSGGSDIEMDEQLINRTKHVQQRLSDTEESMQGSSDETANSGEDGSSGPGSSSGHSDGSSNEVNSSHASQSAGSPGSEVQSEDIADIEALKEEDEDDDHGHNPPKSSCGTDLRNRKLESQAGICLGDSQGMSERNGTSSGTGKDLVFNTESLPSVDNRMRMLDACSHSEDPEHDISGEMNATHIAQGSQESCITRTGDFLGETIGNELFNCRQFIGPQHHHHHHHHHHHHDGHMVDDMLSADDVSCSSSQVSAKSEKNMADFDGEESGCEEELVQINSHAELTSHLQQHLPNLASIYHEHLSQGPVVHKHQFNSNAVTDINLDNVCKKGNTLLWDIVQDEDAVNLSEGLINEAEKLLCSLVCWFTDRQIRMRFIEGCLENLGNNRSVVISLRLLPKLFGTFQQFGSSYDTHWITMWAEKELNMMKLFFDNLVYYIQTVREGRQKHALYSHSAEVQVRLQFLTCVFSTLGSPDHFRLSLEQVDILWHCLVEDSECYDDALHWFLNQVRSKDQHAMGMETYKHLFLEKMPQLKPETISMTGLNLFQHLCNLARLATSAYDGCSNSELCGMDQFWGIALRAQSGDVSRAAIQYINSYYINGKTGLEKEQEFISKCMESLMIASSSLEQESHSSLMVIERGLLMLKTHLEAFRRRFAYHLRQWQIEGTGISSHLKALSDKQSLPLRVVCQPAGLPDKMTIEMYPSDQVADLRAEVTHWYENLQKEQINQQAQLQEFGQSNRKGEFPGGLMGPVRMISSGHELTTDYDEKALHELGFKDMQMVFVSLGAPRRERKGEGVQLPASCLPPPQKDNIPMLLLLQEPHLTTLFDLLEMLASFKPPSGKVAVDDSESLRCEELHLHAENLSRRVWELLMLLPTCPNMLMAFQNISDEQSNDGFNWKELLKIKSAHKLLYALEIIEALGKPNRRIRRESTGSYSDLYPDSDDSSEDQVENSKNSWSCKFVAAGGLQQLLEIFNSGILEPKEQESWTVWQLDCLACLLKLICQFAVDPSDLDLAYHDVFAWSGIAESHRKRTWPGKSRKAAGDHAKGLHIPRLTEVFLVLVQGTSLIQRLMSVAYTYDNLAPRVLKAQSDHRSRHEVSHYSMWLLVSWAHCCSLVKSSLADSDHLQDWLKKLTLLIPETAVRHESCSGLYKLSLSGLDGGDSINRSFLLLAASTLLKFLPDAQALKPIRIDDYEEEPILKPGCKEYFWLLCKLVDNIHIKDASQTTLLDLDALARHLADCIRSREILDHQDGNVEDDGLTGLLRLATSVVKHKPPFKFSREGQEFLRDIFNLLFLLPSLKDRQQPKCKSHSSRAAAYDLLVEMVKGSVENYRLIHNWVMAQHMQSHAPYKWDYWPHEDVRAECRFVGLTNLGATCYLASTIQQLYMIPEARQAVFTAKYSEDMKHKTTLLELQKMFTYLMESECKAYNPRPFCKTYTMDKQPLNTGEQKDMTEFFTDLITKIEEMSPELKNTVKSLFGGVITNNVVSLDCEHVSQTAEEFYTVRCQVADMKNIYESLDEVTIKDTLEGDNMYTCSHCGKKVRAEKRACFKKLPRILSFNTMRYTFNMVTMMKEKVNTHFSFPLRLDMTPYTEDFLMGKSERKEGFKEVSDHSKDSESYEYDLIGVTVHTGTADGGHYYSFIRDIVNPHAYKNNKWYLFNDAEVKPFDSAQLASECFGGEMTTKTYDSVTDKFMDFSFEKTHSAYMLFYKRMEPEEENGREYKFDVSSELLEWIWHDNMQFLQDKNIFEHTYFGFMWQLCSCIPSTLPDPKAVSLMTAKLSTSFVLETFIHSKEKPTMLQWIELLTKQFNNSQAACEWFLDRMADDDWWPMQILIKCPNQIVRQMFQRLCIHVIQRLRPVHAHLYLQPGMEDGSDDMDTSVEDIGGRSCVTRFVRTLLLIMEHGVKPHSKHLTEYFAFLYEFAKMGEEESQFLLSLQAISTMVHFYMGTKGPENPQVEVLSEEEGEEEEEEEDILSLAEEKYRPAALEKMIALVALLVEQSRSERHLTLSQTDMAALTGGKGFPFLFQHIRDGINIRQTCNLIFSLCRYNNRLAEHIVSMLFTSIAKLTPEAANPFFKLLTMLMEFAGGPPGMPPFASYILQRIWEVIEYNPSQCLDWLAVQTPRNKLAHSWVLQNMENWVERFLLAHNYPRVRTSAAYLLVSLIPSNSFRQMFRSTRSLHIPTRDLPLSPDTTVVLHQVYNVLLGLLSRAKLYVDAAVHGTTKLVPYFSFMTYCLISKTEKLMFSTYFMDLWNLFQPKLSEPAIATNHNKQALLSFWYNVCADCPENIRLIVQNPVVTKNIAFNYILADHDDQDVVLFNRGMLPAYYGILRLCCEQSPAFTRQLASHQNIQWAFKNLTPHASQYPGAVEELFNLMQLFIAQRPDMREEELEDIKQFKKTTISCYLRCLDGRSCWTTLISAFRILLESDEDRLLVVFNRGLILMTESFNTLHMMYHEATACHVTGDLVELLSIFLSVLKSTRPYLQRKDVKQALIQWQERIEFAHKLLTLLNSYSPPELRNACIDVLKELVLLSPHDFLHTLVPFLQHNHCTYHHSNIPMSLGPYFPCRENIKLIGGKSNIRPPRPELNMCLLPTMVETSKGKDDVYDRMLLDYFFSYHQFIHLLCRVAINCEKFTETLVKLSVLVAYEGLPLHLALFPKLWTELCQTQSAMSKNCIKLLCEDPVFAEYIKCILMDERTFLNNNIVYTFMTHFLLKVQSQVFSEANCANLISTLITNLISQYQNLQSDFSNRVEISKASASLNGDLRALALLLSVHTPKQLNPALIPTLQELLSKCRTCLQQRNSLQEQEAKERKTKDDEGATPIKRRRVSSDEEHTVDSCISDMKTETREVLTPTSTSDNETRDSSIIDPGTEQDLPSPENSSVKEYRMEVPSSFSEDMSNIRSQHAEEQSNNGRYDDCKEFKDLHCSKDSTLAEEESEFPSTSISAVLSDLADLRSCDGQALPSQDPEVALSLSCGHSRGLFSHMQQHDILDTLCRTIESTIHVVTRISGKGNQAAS
Outline: (§1)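 Each value is an average log2 ratio of fragment to vehicle, tested by unpaired t-test. The underlying Spectronaut label-free quantities were global-median-normalised, and only proteins with ≥2 unique peptides were included. Triplicate HEK293T lysate samples (495 µg) were exposed to fragment at 200 µM or vehicle for 3 h, then to Biotin-Ahx-Ub-VS at 0.5 µM final for 1 h, before NeutrAvidin enrichment of labelled DUBs, LysC and trypsin digestion, and diaPASEF LC-MS/MS.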

[2] = target: T1, USP36 (UniProt Q9P275)
T1 sequence (whole entry): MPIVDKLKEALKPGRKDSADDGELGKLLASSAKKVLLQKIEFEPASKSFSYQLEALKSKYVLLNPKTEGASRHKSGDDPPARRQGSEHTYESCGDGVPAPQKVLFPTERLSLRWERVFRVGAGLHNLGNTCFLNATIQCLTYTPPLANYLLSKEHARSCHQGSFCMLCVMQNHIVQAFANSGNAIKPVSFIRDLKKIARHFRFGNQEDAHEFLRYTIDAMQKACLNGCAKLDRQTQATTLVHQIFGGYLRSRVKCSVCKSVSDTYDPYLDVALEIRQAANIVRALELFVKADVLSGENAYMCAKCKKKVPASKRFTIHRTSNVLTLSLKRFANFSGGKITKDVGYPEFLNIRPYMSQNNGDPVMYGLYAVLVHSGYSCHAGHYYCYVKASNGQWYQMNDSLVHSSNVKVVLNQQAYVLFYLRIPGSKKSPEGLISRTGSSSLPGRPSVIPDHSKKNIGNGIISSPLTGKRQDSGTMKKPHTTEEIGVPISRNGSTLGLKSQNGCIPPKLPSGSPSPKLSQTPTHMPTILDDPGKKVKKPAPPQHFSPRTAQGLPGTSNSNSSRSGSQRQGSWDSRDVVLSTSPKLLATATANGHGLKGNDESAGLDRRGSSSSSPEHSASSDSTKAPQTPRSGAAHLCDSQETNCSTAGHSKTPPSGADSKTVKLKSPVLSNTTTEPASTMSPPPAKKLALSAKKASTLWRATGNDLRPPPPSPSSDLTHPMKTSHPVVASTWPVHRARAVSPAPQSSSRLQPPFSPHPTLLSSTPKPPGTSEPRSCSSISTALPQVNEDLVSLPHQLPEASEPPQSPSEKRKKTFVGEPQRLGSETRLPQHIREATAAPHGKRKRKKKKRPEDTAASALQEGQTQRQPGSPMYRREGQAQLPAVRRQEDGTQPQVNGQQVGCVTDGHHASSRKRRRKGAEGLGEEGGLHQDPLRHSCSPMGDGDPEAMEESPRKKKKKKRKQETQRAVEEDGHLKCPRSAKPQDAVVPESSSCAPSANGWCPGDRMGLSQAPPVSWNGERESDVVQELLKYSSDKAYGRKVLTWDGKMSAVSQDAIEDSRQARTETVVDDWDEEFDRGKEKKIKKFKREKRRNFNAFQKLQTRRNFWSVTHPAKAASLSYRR
Outline: as §1

[3] = target: T2, USP38 (UniProt Q8NB14)
T2 sequence (whole entry): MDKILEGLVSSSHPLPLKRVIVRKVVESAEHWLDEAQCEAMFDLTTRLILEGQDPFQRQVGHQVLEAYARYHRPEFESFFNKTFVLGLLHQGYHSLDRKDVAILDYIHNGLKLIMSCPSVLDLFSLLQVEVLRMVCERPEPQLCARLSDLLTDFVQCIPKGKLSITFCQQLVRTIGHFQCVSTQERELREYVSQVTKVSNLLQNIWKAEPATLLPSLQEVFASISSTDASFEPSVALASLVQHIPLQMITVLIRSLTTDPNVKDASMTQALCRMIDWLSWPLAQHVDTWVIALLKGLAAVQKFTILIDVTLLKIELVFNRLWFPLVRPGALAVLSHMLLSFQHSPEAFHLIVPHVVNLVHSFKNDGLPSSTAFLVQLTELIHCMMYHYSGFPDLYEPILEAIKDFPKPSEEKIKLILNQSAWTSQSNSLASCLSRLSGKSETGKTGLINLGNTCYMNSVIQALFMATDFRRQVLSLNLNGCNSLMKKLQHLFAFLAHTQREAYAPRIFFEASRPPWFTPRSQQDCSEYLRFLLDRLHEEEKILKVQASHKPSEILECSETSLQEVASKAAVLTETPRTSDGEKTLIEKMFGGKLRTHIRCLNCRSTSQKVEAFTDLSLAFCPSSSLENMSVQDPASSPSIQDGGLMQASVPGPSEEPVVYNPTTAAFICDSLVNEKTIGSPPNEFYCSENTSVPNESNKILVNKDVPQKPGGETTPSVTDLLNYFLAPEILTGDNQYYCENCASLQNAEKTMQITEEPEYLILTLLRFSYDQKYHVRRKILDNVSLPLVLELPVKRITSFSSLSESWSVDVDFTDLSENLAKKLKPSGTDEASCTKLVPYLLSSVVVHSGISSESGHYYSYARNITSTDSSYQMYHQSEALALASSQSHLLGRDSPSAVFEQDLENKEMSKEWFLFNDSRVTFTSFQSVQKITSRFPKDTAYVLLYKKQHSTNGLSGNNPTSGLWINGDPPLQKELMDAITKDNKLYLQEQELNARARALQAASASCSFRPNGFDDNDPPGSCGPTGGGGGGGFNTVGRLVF
Outline: as §1

[4] = target: T3, USP39 (UniProt Q53GS9)
T3 sequence (whole entry): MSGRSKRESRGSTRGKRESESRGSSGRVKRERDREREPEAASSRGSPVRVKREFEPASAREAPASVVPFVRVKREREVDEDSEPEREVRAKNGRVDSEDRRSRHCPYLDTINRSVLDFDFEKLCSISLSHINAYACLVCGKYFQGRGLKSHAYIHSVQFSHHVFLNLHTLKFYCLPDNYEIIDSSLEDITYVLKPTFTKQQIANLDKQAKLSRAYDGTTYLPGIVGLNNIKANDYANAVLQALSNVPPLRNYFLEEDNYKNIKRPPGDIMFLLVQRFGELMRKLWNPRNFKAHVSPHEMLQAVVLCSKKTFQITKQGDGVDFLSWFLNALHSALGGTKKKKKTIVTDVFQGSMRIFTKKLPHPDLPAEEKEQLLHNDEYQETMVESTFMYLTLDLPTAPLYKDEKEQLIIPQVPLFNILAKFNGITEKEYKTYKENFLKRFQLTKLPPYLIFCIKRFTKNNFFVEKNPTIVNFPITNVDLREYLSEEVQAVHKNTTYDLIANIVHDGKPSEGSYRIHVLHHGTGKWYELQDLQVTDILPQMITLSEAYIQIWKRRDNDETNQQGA
Outline: as §1

[5] = target: T4, USP4 (UniProt Q13107)
T4 sequence (whole entry): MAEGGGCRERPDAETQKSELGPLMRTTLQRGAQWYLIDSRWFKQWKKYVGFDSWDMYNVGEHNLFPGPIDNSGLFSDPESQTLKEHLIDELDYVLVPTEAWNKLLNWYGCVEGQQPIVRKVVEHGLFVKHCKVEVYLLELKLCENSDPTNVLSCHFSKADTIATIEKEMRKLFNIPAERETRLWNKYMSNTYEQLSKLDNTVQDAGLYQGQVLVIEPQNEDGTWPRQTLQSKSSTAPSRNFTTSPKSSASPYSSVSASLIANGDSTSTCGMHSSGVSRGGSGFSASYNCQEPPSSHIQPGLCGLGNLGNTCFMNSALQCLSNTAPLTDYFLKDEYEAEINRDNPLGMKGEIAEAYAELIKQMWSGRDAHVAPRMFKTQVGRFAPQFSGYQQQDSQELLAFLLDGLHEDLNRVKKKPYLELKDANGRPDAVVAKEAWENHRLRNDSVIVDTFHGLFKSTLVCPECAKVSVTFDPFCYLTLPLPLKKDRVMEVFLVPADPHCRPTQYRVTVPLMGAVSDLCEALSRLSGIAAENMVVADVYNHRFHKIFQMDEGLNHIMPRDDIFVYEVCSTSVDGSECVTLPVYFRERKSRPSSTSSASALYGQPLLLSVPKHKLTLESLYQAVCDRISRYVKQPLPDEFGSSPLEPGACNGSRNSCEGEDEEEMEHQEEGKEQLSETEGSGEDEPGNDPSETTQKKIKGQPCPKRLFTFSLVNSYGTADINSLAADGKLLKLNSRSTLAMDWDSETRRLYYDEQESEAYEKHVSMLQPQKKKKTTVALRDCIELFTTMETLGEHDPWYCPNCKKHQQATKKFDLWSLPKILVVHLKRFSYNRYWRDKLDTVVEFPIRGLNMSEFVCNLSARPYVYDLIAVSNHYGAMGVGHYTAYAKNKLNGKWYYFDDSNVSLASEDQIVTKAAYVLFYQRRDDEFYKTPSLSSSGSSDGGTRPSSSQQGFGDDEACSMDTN
Outline: as §1

Measured: log2 ratio of Biotin-Ahx-Ub-VS probe labelling

O=C(CCl)N1CCc2ccccc2C(O)C1 (stereo not given)
inactive: [1] -0.224 | [2] -0.441 | [3] -0.0535 | [4] 0.0381 | [5] -0.274
